Screening results deposited in PubChem BioAssay by several laboratories.
Most compounds without a hit are left out; they make up all but 2.6% or so of the library.
MCL1 BIM primary: inhibitors of MCL1 binding to BIM-BH3, primary screen, biochemical, fluorescence polarization | GST-MCL1 / FITC-Bim-BH3 fluorescence polarization | Induced myeloid leukemia cell differentiation protein Mcl-1 (Homo sapiens), Q07820 | inhibition, % at 10.9 µM | 0.68% of 320,000 active;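 active means inhibition above the mean inhibition of all tested compounds plus 3 SD, set per campaign, cut at about 40% in these data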;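 further: higher means more loss of mP so more displacement of Bim peptide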
Target sequence (Q07820 whole entry, looked up): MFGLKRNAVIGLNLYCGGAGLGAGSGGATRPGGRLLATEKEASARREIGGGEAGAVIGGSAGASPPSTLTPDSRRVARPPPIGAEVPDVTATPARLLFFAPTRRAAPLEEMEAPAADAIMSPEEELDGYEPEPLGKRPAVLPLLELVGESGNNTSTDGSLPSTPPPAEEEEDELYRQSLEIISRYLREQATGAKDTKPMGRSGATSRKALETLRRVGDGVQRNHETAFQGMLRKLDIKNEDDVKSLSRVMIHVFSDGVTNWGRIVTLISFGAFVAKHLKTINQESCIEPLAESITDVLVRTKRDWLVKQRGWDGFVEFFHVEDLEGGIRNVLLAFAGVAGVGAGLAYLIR
Mcl1-Noxa inh: Mcl-1/Noxa binding inhibitors, primary screen, biochemical, TR-FRET, 1536-well; TR-FRET Mcl-1/Noxa peptide binding, 2 h; inhibition, % at 21.7 µM; 1.5% of 220,000 active; AID 1022, 2008;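 active means compounds that cut the protein-peptide binding signal by more than 50% relative to plate controls in a single-dose test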;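 further: His-tagged Mcl-1 with rhodamine Noxa BH3 peptide and terbium anti-His antibody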
Mcl-1 Bim block: inhibitors of Bim peptide binding to Mcl-1, primary screen, biochemical, bead-based flow cytometry, multiplex. Bim peptide-Mcl-1 binding. inhibition, % at 10 µM. 0.1% of 190,000 active; in the data active means inhibition above about 40%
14-3-3 Bad inh: inhibitors of 14-3-3 zeta/Bad binding, primary screen, biochemical, TR-FRET, bovine 14-3-3 zeta. AID 781, 2007. inhibition, % at 21.7 µM. TR-FRET 14-3-3zeta/Dy647-pBad peptide displacement, 1 h. 0.71% of 220,000 active;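 active means inhibition above about 70%, limit read from the data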
Target sequence (P63103 whole entry, looked up): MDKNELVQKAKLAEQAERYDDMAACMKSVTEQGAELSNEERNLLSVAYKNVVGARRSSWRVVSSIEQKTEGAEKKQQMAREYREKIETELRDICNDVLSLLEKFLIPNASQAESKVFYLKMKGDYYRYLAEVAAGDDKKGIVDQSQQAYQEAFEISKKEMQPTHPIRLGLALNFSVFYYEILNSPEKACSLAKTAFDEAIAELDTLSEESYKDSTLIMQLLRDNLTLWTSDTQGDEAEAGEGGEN
eIF4E-4G inh: eIF4E–eIF4G protein interaction inhibitors, primary screen, biochemical, uHTS, TR-FRET, eIF4GI fragment. 0.37% of 220,000 active. AID 782, 2007. Eukaryotic translation initiation factor 4E (Mus musculus) + Eukaryotic translation …. inhibition, % at 21.7 µM. TR-FRET eIF4E-eIF4GI(517-606) binding, 2 h;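 active means inhibition above about 30%, limit read from the data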
Mcl1 Bid PPI: Mcl-1/Bid binding inhibitors, primary screen, biochemical, TR-FRET, 1536-well | Induced myeloid leukemia cell differentiation protein Mcl-1 (Homo sapiens), Q07820 | TR-FRET Mcl-1/Bid-Dy647 peptide binding | inhibition, % at 21.7 µM | 0.97% of 220,000 active;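 active means compounds that cut the binding signal by more than half at the single screening dose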;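 further: His-tagged Mcl-1 with europium anti-His antibody binding Bid BH3 peptide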
Numbers stand for hits; 0 = inactive; - = no result given; [ ] = remark or other dose.

SMILES	MCL1 BIM primary	Mcl1-Noxa inh	Mcl-1 Bim block	14-3-3 Bad inh	eIF4E-4G inh	Mcl1 Bid PPI
COc1ccc(/C=N/n2cnc3c([nH]c4ccc(Br)cc43)c2=O)cc1CN1CCOCC1	0	0	0	0	40.8[fluorescence artefact?]	0
Cc1cccc(Nc2nc3c(S(=O)(=O)c4ccccc4)nnn3c3ccccc23)c1	0	0	0	0	0	57.3
COc1ccccc1CC1(C)NC(=O)N(CC(=O)N2CCc3ccccc3C2)C1=O (configuration not stated)	0	0	0	0	0	57
COc1ccc(N2CCN(C3CCCN(C(=O)CN4CCCC4=O)C3)CC2)cc1 (configuration not stated)	0	-	-	-	-	-
Nc1c(C(=O)NCC2CCCO2)sc2nc3c(c(-c4ccco4)c12)CC/C3=C\c1ccco1 (configuration not stated)	-	98.2	44.0	0	0	79.8
Cc1c(C(=O)Nc2ccccc2)cn2c(nc3ccccc32)c1C#N	0	0	0	0	0	0
Cc1ccccc1NS(=O)(=O)c1ccc(OCC(=O)N2CCCC2)cc1	0	57.6	0	0	0	0
CSc1[nH]c(=O)c(C(=O)O)cc1C#N	0	0	0	71	0	0
O=C1NC(=O)/C(=C/c2ccc(-c3cc(C(=O)O)ccc3Cl)o2)S1	42	-	-	-	-	-
COc1ccc(C(=O)N/N=C/c2c[nH]c3ccccc23)cc1	0	-	-	-	-	-
COc1ccc(C(=O)Nc2cccc(/C=C(\CCC(=O)O)c3nc4ccccc4s3)c2)cc1	0	85	-	0	0	0
CCNC(=O)c1cc2c(=O)n3cccc(C)c3nc2n(CCc2ccccc2)c1=N	0	0	0	0	0	0
CC1CN(Cc2cnc(Cl)s2)CC(C)O1 (configuration not stated)	-	0	0	0	0	0
Oc1c(CN2CCOCC2)cc(-c2ccccc2)cc1CN1CCOCC1	0	0	0	0	0	0
COc1ccc(CN2CCN(S(=O)(=O)c3ccc(F)cc3)CC2)c(OC)c1OC	0	0	0	77	0	0
Cc1ccc(C)c(NC(=O)Cn2nc(-c3ccccc3)nc2-c2ccccc2)c1	0	0	0	0	0	56
O=C(COC(=O)c1ccccn1)NC1CCCCC1	0	0	66.0	0	0	0
CC1=C(C(=O)OCCBr)C(c2cccc3ccccc23)NC(=O)N1 (configuration not stated)	0	-	-	-	-	-
O=C1CCNc2ccc(-c3ccccc3)cc21	0	0	0	0	0	0
CCN(C(=O)COC(=O)/C(C#N)=C/c1ccc(OC)cc1)C1CCS(=O)(=O)C1 (configuration not stated)	0	-	-	-	-	-
COc1ccc(C)cc1NCc1cc(=O)oc2cc(-c3ccccc3)c(O)cc12	0	0	0	0	0	0
O=C(c1ccco1)N1CCN(c2ccc(N3CCCCC3)nn2)CC1	0	-	-	-	-	-
CC(=O)c1ccc(N2CC(C)(C)C2=O)cc1	0	0	0	0	0	0
CCC(C)N1CCN(C(=O)c2cccs2)CC1 (configuration not stated)	0	0	0	70.4	0	0
COc1ccc(C)cc1NC(=O)CCCN1C(=O)CN(C)C1=O	0	-	-	-	-	-
SMILES	MCL1 BIM primary	Mcl1-Noxa inh	Mcl-1 Bim block	14-3-3 Bad inh	eIF4E-4G inh	Mcl1 Bid PPI
CCOc1ncccc1C(=O)N(CC)CC(=O)NCc1ccc(Cl)cc1	0	-	-	-	-	-
CCOC(=O)c1nc(Nc2ccc(N3CCC(C)CC3)cc2)c2ccccc2n1	0	0	0	0	0	0
COc1ccc(C(C)=O)cc1COc1ccc(Cl)cc1Cl	0	0	-	0	0	92
C/C=C(\C)C(=O)N1CC2(CC(c3cccc(NC(=O)CC(c4ccccc4)c4ccccc4)c3)=NO2)C[C@H]1C(N)=O (some centres not stated)	-	0	-	0	88.2	0
CCc1nnc(NS(=O)(=O)c2ccc(NC(=S)NC(=O)/C=C/c3ccc(OC)cc3)cc2)s1	0	0	0	0	0	0
CCCn1c(C)cc(-c2csc(N)n2)c1C	0	0	0	73.5	0	0
COc1ccc(C(=O)NC(=O)COC(=O)c2ccc3ncsc3c2)cc1	0	0	0	78.0	0	0
COc1ccc(C2NC(=O)N(CCCC(=O)O)C(C)=C2C(=O)OCc2ccccc2)cc1 (configuration not stated)	0	-	-	-	-	-
Cc1ccccc1N1CCN(C(=O)C2CCC(=O)N(C3CCCC3)C2)CC1 (configuration not stated)	0	-	-	-	-	-
CC(C)Cn1c(=O)c2ccccc2n2c(CCC(=O)NCC3CCCO3)nnc12 (configuration not stated)	0	-	-	-	-	-
CCN(CC)c1ccc(N2C(=O)/C(=C\c3cccs3)SC2=S)cc1	0	0	0	91.7[fluorescence artefact?]	0	0
c1ccc(-c2nc(-c3ccncc3)n[nH]2)nc1	0	0	-	0	54	0
Cc1cc(C)c(S(=O)(=O)NCC(CCC(=O)O)C(F)(F)F)c(C)c1 (configuration not stated)	0	0	0	0	0	0
Cc1c(Cl)cccc1NC(=S)N1CCCCCC1	0	-	-	-	-	-
CCOC(=O)c1nnc(-c2ccc(C)cc2)nc1Sc1ccccc1Cl	0	0	0	0	0	0
CC(=O)c1cc(O)c2ccccc2c1O	0	80	-	0	0	0
NC(=O)c1c(NC(=O)C2c3ccccc3Oc3ccccc32)sc2c1CCCCC2	0	68.0	0	0	0	0
c1ccc(Nc2ncnc3c2oc2ccccc23)cc1	0	0	0	70.6	0	0
O=C(O)c1ccc2c(c1)C(=O)N(c1cccc(-c3nc4ccccc4s3)c1)C2=O	0	0	0	0	46.3	0
COc1cccc(C2C(C(=O)c3ccc(C)o3)=C(O)C(=O)N2c2cc(C)on2)c1 (configuration not stated)	0	-	-	-	-	-
Cc1ccc([N+](=O)[O-])cc1N=Nc1c(C)[nH]n(C(N)=S)c1=O	0	-	-	-	-	-
COc1ccc(C(C)=O)cc1COc1cc(C)c(Cl)c(C)c1	0	0	-	0	0	0
CCc1nnc(NS(=O)(=O)c2ccc(NC(=S)NC(=O)/C=C/c3ccc(C(C)C)cc3)cc2)s1	0	-	0	0	63.8[fluorescence artefact?]	100.3
COc1ccc(-c2csc(Nc3ccc(C)cn3)n2)cc1OC	0	0	0	0	0	0
COCCCNCCCOc1ccc(Cl)cc1Br	0	0	0	73.9	0	0
